Source: PubChem BioAssay (Tox21)
Inconclusive results are not listed. Calls of active or inactive are those of the source. Unless noted, calls come from the whole dose curve; as a rule, active = well fitted curve in the direction sought with a large enough effect in the repeat runs; inconclusive = weak or mixed curves; inactive = no such curve, though single readings can be large; an effect the other way counts as inactive or inconclusive.

What was measured:
[1] = qHTS assay to identify small molecule agonists of the peroxisome proliferator-activated receptor delta (PPARd) signaling pathway - cell viability counter screen (AID 743211); note: nearly all actives have a fitted effect of over 55% in size
Outline: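 Counter screen for cytotoxicity run in parallel with the PPARd reporter screen. Beta-lactamase reporter HEK293H cells exposed to compounds 17 h; ATP-based CellTiter-Glo luminescence quantified viability.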

[2] = biological target: Peroxisome proliferator-activated receptor delta (Homo sapiens) (UniProt Q03181); test: qHTS assay to identify small molecule agonists of the peroxisome proliferator-activated receptor delta (PPARd) signaling pathway (AID 743212; calls by dose curve)
Peroxisome proliferator-activated receptor delta (Homo sapiens), sequence (Q03181 whole entry, looked up): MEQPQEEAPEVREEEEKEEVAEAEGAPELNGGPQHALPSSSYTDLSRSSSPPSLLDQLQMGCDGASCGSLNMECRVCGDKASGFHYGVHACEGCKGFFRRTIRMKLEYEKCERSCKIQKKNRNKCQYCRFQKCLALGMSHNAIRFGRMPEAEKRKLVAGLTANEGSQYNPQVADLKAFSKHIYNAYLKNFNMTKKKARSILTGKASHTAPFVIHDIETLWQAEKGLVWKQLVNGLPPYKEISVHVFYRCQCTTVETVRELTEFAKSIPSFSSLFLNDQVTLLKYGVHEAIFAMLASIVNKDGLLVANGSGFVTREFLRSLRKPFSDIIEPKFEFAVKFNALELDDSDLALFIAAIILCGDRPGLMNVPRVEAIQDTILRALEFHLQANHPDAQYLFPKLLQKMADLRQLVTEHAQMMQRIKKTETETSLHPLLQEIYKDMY
Outline: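 A PPARd-bla HEK293H line with beta-lactamase under an Upstream Activator Sequence is treated with compounds at 37 C. Substrate loading for 2 h at room temperature precedes the fluorescence measurement.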

[3] = qHTS assay to identify small molecule antagonists of the peroxisome proliferator-activated receptor delta (PPARd) signaling pathway - cell viability counter screen (AID 743213); note: nearly all actives have a fitted effect of over 50% in size
Outline: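 Viability counter-screen, qHTS format: PPARd-bla HEK293H, L165041 300 nM final, 17 h compound exposure at 37 C, CellTiter-Glo luminescence after 30 min RT.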

[4] = biological target: Peroxisome proliferator-activated receptor delta (Homo sapiens) (UniProt Q03181); test: qHTS assay to identify small molecule antagonists of the peroxisome proliferator-activated receptor delta (PPARd) signaling pathway (AID 743215; active = well fitted inhibition curve with a large enough effect in the signal ratio in the repeat runs, not every such curve was filed as active; the % refers to the signal ratio;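 note: cells stimulated with agonist L165041 at 300 nM final during compound exposure; series mostly up to about 62 µM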)
Outline: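 Antagonist-mode beta-lactamase reporter screen: HEK293H cells with UAS-bla under PPARd control, stimulated by 300 nM L165041 (final) alongside test compound for 17 h at 37 C, then FRET fluorescence after 2 h substrate incubation.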

[5] = qHTS assay to identify small molecule antagonists of the farnesoid-X-receptor (FXR) signaling pathway - cell viability counter screen (AID 743221; active = well fitted cell-killing curve with a large enough effect in the repeat runs, not every such curve was filed as active; note: nearly all actives have a fitted effect of over 50% in size)
Outline: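 Multiplexed counter screen: viability of FXR-bla HEK 293T cells under agonist stimulation by chenodeoxycholic acid (50 uM, final) and test compound for 16 h at 37 C, measured by CellTiter-Glo luminescence in the reporter wells.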

[6] = biological target: Vitamin D3 receptor (Homo sapiens) (UniProt P11473); test: qHTS assay to identify small molecule agonists of the vitamin D receptor (VDR) signaling pathway (AID 743222; calls by dose curve)
Vitamin D3 receptor (Homo sapiens), sequence (P11473 whole entry, looked up): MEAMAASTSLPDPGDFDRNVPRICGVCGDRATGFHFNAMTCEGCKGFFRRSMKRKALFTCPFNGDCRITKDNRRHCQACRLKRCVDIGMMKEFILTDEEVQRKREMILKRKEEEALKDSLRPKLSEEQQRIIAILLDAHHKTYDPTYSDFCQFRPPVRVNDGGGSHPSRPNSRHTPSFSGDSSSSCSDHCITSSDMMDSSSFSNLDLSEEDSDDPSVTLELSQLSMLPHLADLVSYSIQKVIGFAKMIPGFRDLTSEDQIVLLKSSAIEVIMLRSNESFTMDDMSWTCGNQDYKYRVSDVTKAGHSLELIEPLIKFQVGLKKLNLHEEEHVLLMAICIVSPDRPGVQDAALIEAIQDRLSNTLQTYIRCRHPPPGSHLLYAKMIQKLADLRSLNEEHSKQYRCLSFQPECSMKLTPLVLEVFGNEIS
Outline: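 Agonist activity measured in VDR-bla reporter cells. Exposure 16 h, 37C, 5% CO2; detection by B/G FRET substrate, 2 h RT.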

[7] = biological target: Vitamin D3 receptor (Homo sapiens) (UniProt P11473); test: qHTS assay to identify small molecule antagonists of the vitamin D receptor (VDR) signaling pathway (AID 743223; active = well fitted inhibition curve with a large enough effect in the signal ratio in the repeat runs, not every such curve was filed as active; the % refers to the signal ratio)
Outline: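 Cells carrying a VDR-driven beta-lactamase reporter (VDR-bla) were co-treated with compound and 3 nM final 1alpha,25-dihydroxyvitamin D3 for 16 h at 37C; reporter activity was measured as FRET substrate fluorescence after 2 h at room temperature.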

[8] = qHTS assay to identify small molecule agonists of the vitamin D receptor (VDR) signaling pathway - cell viability counter screen (AID 743224); note: series mostly up to about 63 µM; nearly all actives have a fitted effect of over 50% in size
Outline: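 VDR-bla cell line, quantitative HTS format; 16 h compound incubation (37C, 5% CO2); ATP-based CellTiter-Glo luminescence measured in the reporter assay wells.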

[9] = qHTS assay to identify small molecule agonists of the NFkB signaling pathway (AID 1159509; active = well fitted curve in the direction sought with a large enough effect in the signal ratio in the repeat runs, not every such curve was filed as active; the % refers to the signal ratio; note: series mostly up to about 61 µM)
Outline: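 ME-180 NFkB-bla, 2,000 cells/well, overnight plating; cpd pinned in DMSO, 5 h 37 C; B/G FRET substrate 1.5 h RT; ex 405, em 460/530 nm.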

[10] = qHTS assay to identify small molecule agonists of the endoplasmic reticulum stress response signaling pathway (AID 1159516; active = well fitted activation curve with a large enough effect in the signal ratio in the repeat runs, not every such curve was filed as active; the % refers to the signal ratio)
Outline: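 ER stress element reporter (bla) in HeLa. 1,500 cells/well, overnight attachment; 5 hr compound; 2 hr RT substrate; dual-emission fluorescence.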

[11] = qHTS assay to identify small molecule agonists of the endoplasmic reticulum stress response signaling pathway - cell viability counter screen (AID 1159517; calls by dose curve;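 note: HeLa cells carrying an ER stress response element beta-lactamase reporter; series mostly up to about 61 µM; nearly all actives have a fitted effect of over 50% in size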)
Outline: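 CellTiter-Glo was added to wells already read for beta-lactamase FRET, and luminescence was recorded 30 min later. Cells: ESRE-bla HeLa, 1,500 per well, compound exposure 5 hr at 37 C.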

[12] = qHTS assay to identify small molecule antagonists of the retinoid-related orphan receptor gamma (ROR-gamma) signaling pathway - cell viability counter screen (AID 1159520); note: nearly all actives have a fitted effect of over 50% in size
Outline: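 Tet-on ROR gamma CHO cells (1,000/well) were plated 4 hr, given compounds in DMSO for 2 hr at 37 C, then induced with 1 uM final doxycycline for 16 hr. Viability was read as ATP by CellTiter-Glo luminescence after 30 min.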

[13] = qHTS assay to identify small molecule agonists of the AP-1 signaling pathway - cell viability counter screen (AID 1159525; calls by dose curve; note: nearly all actives have a fitted effect of over 55% in size)
Outline: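 ME-180 AP-1-bla, 2500 cells/well, Opti-MEM + 0.5% dialyzed FBS; overnight 37 °C; cpd 15-pt titration, 5 h 37 °C; CellTiter-Glo 30 min RT; luminescence read; normalised to TOAB and DMSO controls.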

[14] = qHTS assay to identify small molecule agonists of the AP-1 signaling pathway (AID 1159526; calls by dose curve)
[15] = qHTS assay to identify small molecule agonists of the farnesoid-X-receptor (FXR) signaling pathway - cell viability counter screen (AID 743218); note: nearly all actives have a fitted effect of over 45% in size
Outline: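 In GeneBLAzer FXR-UAS-bla HEK 293T cells, compounds act for 16 h at 37 C. Cell viability is then scored in the reporter wells by CellTiter-Glo, 30 min at RT, luminescence.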

[16] = qHTS assay to identify small molecule antagonists of the vitamin D receptor (VDR) signaling pathway - cell viability counter screen (AID 743225); note: nearly all actives have a fitted effect of over 50% in size
Outline: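 HEK293T VDR-bla; cpd + 1a,25-(OH)2D3 3 nM final, 16 h 37C/5% CO2; B/G FRET substrate 2 h RT; then CellTiter-Glo 30 min RT, luminescence.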

[17] = biological target: Bile acid receptor (Homo sapiens) (UniProt Q96RI1); test: qHTS assay to identify small molecule antagonists of the farnesoid-X-receptor (FXR) signaling pathway (AID 743217; active = well fitted inhibition curve with a large enough effect in the signal ratio in the repeat runs, not every such curve was filed as active; the % refers to the signal ratio)
Bile acid receptor (Homo sapiens), sequence (Q96RI1 whole entry, looked up): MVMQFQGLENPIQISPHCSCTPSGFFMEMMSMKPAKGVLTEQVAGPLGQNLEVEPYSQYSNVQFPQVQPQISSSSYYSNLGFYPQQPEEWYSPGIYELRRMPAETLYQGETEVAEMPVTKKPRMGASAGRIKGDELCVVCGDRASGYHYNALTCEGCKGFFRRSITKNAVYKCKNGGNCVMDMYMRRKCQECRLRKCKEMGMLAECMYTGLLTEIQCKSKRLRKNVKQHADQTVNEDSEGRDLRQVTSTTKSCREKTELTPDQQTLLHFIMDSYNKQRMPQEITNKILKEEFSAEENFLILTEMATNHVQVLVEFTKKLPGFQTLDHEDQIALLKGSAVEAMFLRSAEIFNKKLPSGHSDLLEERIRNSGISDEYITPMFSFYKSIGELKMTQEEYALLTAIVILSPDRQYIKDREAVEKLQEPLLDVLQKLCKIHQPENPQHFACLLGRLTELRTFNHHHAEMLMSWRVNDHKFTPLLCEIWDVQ
Outline: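 Beta-lactamase reporter under UAS control in HEK 293T cells; compound exposure 16 h at 37 °C in the presence of chenodeoxycholic acid (50 uM final); signal from B/G FRET substrate after 2 h at room temperature.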

[18] = biological target: Nuclear receptor ROR-gamma (Homo sapiens) (UniProt P51449); test: qHTS assay to identify small molecule antagonists of the retinoid-related orphan receptor gamma (ROR-gamma) signaling pathway (AID 1159521)
Outline: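 Cells were plated, rested 4 h at 37 C, exposed to compounds for 2 h, then given 1 uM final doxycycline hyclate to induce RORγ expression. After 16 h, ONE-Glo luminescence from the ROR response element reporter was measured.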

Measured: Potency

CCCCCCNC(=O)n1cc(F)c(=O)[nH]c1=O
not listed: [15] | [16] | [17] | [18]
inactive: all other assays above

CCCCCCCCCI
not listed: [4] | [6] | [7] | [14] | [17] | [18]
inactive: all other assays above

O=C1c2ccccc2C(=O)N1CCc1noc(-c2ccc(CN3CCCCCC3)s2)n1
not listed: [4] | [6] | [7] | [8] | [18]
inactive: all other assays above

CC(C)=CCC/C(C)=C/CC/C(C)=C/CCC(=O)OC/C=C(\C)CCC=C(C)C
not listed: [6] | [7] | [13] | [17]
inactive: all other assays above

Cc1cc2c(OCC(CNC(C)(C)C)OC(=O)c3ccccc3)cccc2[nH]1 (centres undefined)
not listed: [2] | [17] | [18]
inactive: all other assays above

FC(F)(F)c1ccccc1Cl
not listed: [13] | [18]
inactive: all other assays above

O=C=Nc1cccc(C(F)(F)F)c1
inactive: [2] | [4] | [9] | [10] | [11] | [12] | [13] | [14]

Cc1[nH]cnc1CN1CCc2c(c3ccccc3n2C)C1=O
not listed: [2] | [4] | [6] | [13] | [17]
inactive: all other assays above

N#CCc1ccc(Cl)cc1Cl
not listed: [4] | [7] | [17] | [18]
inactive: all other assays above
